Each structure is given as a SMILES string. “And” between values parts separate entries of the source, which are not always exact repeats. Identical values can stand only once. Results filed as inconclusive are left out. The source made the active and inactive calls. Calls follow the shape of the dose curve; as a rule, active = well fitted inhibition curve with a large enough effect; inconclusive = small, poorly fitted or top-dose-only effect; inactive = no such curve, though single readings can be large or run the other way.
Potency is read from the fitted curve at half-maximal effect.

This test is described as follows: Primary qHTS for inhibitors of nuclear receptor binding SET domain protein 2 (NSD2) in an RCH-ACV wild type WT cells (2C) (AID 1645877). Also: nearly all actives have a fitted effect of over 70% in size. The following applies: RCH-ACV (leukaemia line) NSD2 WT (2C) viability, CellTiter-Glo, 72 h; series mostly up to 44.9 µM. An excerpt: Assay Provider: Jonathan D. Licht, MD
University of Florida College of Medicine, Gainesville, FL
Mutations in epigenetic regulators are common in relapsed pediatric acute lymphoblastic leukemia (ALL). Here, we uncovered the mechanism underlying the relapse of ALL driven by an activating mutation of the NSD2 histone methyltransferase (p.E1099K). […] Correction of this mutation restored glucocorticoid sensitivity. The transcriptional response to glucocorticoids was blocked in NSD2 mutant cells due to depressed glucocorticoid receptor (GR) levels and the failure of glucocorticoids to autoactivate GR expression. […] Pre-treatment of NSD2 p.E1099K cell lines and PDX samples with PRC2 inhibitors reversed glucocorticoid resistance in vitro and in vivo.
High-throughput drug screening of isogenic RCH-ACV cell lines was performed at the National Center for Advancing Translational Science (NCATS), National Institutes of Health as previously described (1). Briefly, isogenic RCH-ACV NSD2 p.E1099K mutant (9B) and WT cells (2C) were plated at 500 cells/well in a 1536-well plate with a 72-hour incubation with compounds prior to addition of CellTiter-Glo to assess cell viability. NCATS libraries screened include: NPC, MIPE 5.0, Kinase and NPACT. To determine compound activity in the qHTS assay, the concentration-response data for each sample was plotted and modeled by a four-parameter logistic fit yielding IC50 and efficacy (maximal response) values. The area under the curve (AUC) of the dose-response curve ensures both efficacy (magnitude of cell killing) and potency (concentration that elicits cell killing) are accounted for in the analysis of activity.
1. Tobie D Lee, Olivia W Lee, Kyle R Brimacombe, Lu Chen, Rajarshi Guha, Sabrina Lusvarghi, Bethilehem G Tebase, Carleen Klumpp-Thomas, Robert W Robey, Suresh V Ambudkar, Min Shen, Michael M Gottesman, Matthew D Hall. A High-Throughput Screen of a Library of Therapeutics Identifies Cytotoxic Substrates of P-glycoprotein. Mol Pharmacol. 2019, Nov;96(5):629-640.
On to `CCCCCn1cc(C(=O)c2cccc3ccccc23)c2ccccc21`, for which the Potency result is “inactive”.

Regarding `CC(C)C(=O)O[C@H]1[C@@H]2[C@H](C)C(=O)O[C@@H]2C[C@@H](C)[C@@H]2C=CC(=O)[C@]21C`, the Potency was 2.84 µM (active).

As to `C=C1C(=O)O[C@@H]2[C@H]3C(=C)[C@@H](O)C[C@H]3C(=C)C[C@@H](O)[C@@H]12`, the Potency is 6.49 µM (active).

As for `C=C1[C@@H](O)[C@]2(O)OC[C@]34C2[C@]2(C)C(C[C@H]3OC(=O)[C@H](O)[C@@]14O)C(C)=CC(=O)[C@H]2O` (stereo not given in full), the Potency was 3.17 µM (active).

On to `N#Cc1ccc([C@H]2CCCC[C@H]2O)cc1C(F)(F)F`, for which the Potency result is “inactive”.

For `Oc1ccc2c(c1)C13CCCC[C@H]1[C@@H](C2)N(CC1CCC1)CC3`, the Potency was 23 µM (active).

With `N#Cc1cn([C@@H]2O[C@H](CO)[C@H](O)[C@@H]2O)c2ncnc(N)c12`, the Potency is 0.0073 µM (active).

For `OCc1nnc2n1-c1ccc(Cl)cc1C(c1ccccc1Cl)=NC2`, the Potency result is “inactive”.

Regarding `CC1=CC2OC3CC(O)[C@](C)([C@@]2(C)C(O)C1=O)[C@]31CO1` (stereo not given in full), the Potency is 4.09 µM (active).

As for `Cc1cccc(NC(=O)c2ccc(C(F)(F)F)cc2C(=O)O)n1`, the Potency result is “inactive”.

As to `C=C(CO)[C@@]12O[C@@H]1[C@@]1(C)C(=CC2=O)CC[C@@H](O)[C@@H]1C`, the Potency is 12.9 µM (active).

Consider `CC[C@@H](C)[C@H]1C(=O)O[C@H](C(C)C)C(=O)N(C)[C@@H]([C@@H](C)CC)C(=O)O[C@H](C(C)C)C(=O)N(C)[C@@H]([C@H](C)CC)C(=O)O[C@H](C(C)C)C(=O)N1C`, for which the Potency is 1.71 µM (active).

For `C[C@@H]1O[C@@H](O[C@H]2CC[C@@]3(C)C(CC[C@@H]4C3CC[C@]3(C)[C@@H](C5=CC(=O)OC5)CC[C@]43O)C2)[C@H](O[C@@H]2O[C@H](CO)[C@@H](O)[C@H](O)[C@H]2O)[C@H](O)[C@H]1O` (stereo not given in full), the Potency is 0.483 µM (active).

On to `CN(C)c1cc2c(cc1Sc1nc3c(N)nccc3n1CCNCC(C)(C)C)OCO2`, for which the Potency is 365 nM (active) and 742 nM (active).

On to `Cc1cccc(NC(=O)N[C@H]2CN(C)c3ccccc3C(c3ccccc3)=N2)c1`, for which the Potency was 14.5 µM (active).

For the compound `C[C@H]1CCC/C=C/C2C[C@H](O)C[C@H]2[C@H](O)/C=C/C(=O)O1` (stereo not given in full), the Potency is 163 nM (active) and 417 nM (active).

Regarding `CC(=O)O[C@H]1C[C@]2(O)[C@@H]3CC[C@@H]4C[C@@H](O)CC[C@]4(C)[C@H]3CC[C@]2(C)[C@H]1c1ccc(=O)oc1`, the Potency is 0.0578 µM (active).

As for `COc1cccc(NCC(F)Cn2c3ccc(Br)cc3c3cc(Br)ccc32)c1` (stereo not given), the Potency was 20.5 µM (active).

`CN1CCc2cc3c(cc2C1C1OC(=O)c2c1ccc1c2OCO1)OCO3` (stereo not given): the Potency entry is “inactive”.

With `CCCN(CCC)[C@@H]1CCc2ccc3[nH]c(C#N)cc3c2C1`, the Potency result was “inactive”.

Turning to `CC(=O)O[C@H]1C(=O)[C@]2(C)C(O)C[C@H]3OC[C@@]3(OC(C)=O)[C@H]2[C@H](OC(=O)c2ccccc2)[C@]2(O)C[C@H](O)C(C)=C1C2(C)C` (stereo not given in full), the Potency was 5.41 µM (active).

For `Cc1c(Cl)c(OCC(=O)N2CCN(C)CC2)nc2sc(C(=O)NC3CC3)c(N)c12`, the Potency result is “inactive”.

Regarding `CCCCn1cc(C(=O)c2cccc3ccccc23)c2ccccc21`, the Potency entry was “inactive”.

Turning to `CCOC(=O)c1ccc(-c2ccc(OC(=O)N(C)Cc3cccc(-c4ccncc4)c3)cc2)cc1`, the Potency result was “inactive”.

Regarding `CCC(C)(O)C1(C(=O)O)COC(=O)C1` (stereo not given), the Potency result was “inactive”.

`C[C@H]1O[C@@H](O[C@H]2CC[C@]3(C=O)C4CC[C@]5(C)[C@@H](C6=CC(=O)OC6)CC[C@]5(O)[C@@H]4CC[C@]3(O)C2)C[C@@H](O)[C@@H]1O` (stereo not given in full): the Potency is 0.0317 µM (active).

With `C[C@]12CC[C@H](O)C[C@@H]1CC[C@@H]1[C@@H]2CC[C@]2(C)C(=O)CC[C@@H]12`, the Potency result is “inactive”.

Regarding `Cc1ccc2c(c1)[C@H]1CN(C)CC[C@H]1N2C(=O)CSc1nnnn1-c1ccc(Cl)cc1`, the Potency result was “inactive”.

In the case of `CC12CCC3C(C1)c1c(cc(O)c(C(=O)c4ccccc4)c1OC3(C)C)O2` (stereo not given), the Potency result is “inactive”.

For `CC1=CC2/C=C(\C)CCC(O)C(O)/C=C/C(=O)C23C(=O)NC(CC(C)C)C3C1C` (stereo not given), the Potency was 2 µM (active).

Consider `Fc1cc(F)c2c(c1)[C@H]1C=CC[C@H]1C(c1cccnc1)N2` (stereo not given in full), for which the Potency was 8.17 µM (active).

In the case of `COc1ccc(CN(C(=O)[C@@H](N)Cc2c(C)cc(C(N)=O)cc2C)[C@@H](C)c2ncc(-c3ccccc3)[nH]2)cc1C(=O)O`, the Potency entry is “inactive”.

For the compound `COc1cc2c(c(OC)c1OC)-c1ccc(SC)c(=O)cc1[C@@H](NC(C)=O)CC2`, the Potency was 0.0058 µM (active).

With `CC(=O)O[C@@H]1[C@H]2CC[C@H]3[C@@](C)(O)[C@@H]4C[C@H](O)C(C)(C)[C@@]4(O)[C@H](O)C[C@@]13C[C@@]2(C)O`, the Potency entry is “inactive”.

In the case of `C/C=C1/CN2CC[C@]34C(=Nc5ccccc53)[C@@H]2C[C@@H]1[C@H]4C(=O)OC`, the Potency result is “inactive”.

With `CCCCCn1cc(C(=O)C2C(C)(C)C2(C)C)c2ccccc21`, the Potency result was “inactive”.

As to `CC(=O)OC[C@]12C[C@H](OC(=O)CC(C)C)C(C)=C[C@H]1O[C@@H]1[C@H](O)[C@@H](OC(C)=O)[C@@]2(C)[C@@]12CO2`, the Potency was 0.01 µM (active).

As to `N#CC(O[C@@H]1O[C@H](CO)[C@@H](O)[C@H](O)[C@H]1O)c1ccccc1` (stereo not given in full), the Potency entry was “inactive”.

Turning to `CC1=C[C@H]2O[C@@H]3C[C@H]4OC(=O)/C=C/C=C/C(=O)OCC/C(C)=C/C(=O)OC[C@@]2(CC1)[C@]4(C)[C@]31CO1`, the Potency was 0.0032 µM (active).

`C=C[C@H]1CN2CCC1C[C@H]2[C@H](O)c1ccnc2ccccc12` (stereo not given in full): the Potency result was “inactive”.
